From PubChem BioAssay (NCATS) come the findings set out here.

The structures appear in SMILES notation. Records with an inconclusive call do not appear. Active and inactive are the calls of the source. The call rests on the fitted dose curve; in most records, active means well fitted inhibition curve with a large enough effect; inconclusive means small, poorly fitted or top-dose-only effect; inactive means flat fitted curve, though single readings scatter.

The target of the assay is Calcium and integrin-binding protein 1 (Homo sapiens) (UniProt Q99828). The experiment in a line: Primary qHTS for Identification of Calcium Integrin Binding Protein 1 (CIB1) Competitor (AID 1508620). Further: top concentration of the series differs between compounds. The note with it: CIB1-GST / FITC-alphaIIb peptide fluorescence polarization; series mostly up to 57.7 µM. An outline of the steps: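 Fluorescence polarization competition: GST-tagged CIB1 (1 uM final) preincubated with compound 15 min at room temperature, then FITC-labelled alphaIIb peptide (100 nM final) added. After 15 min at room temperature, polarization read at Ex 480/Em 540.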
Sequence of Calcium and integrin-binding protein 1 (Homo sapiens) (Q99828 whole entry, looked up): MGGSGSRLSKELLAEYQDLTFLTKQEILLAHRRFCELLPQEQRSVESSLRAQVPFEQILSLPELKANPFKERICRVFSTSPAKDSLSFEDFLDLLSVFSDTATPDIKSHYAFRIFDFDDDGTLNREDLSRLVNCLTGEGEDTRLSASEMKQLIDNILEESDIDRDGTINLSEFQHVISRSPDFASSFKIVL
In general terms: In qHTS, concentration-response curves come from the screen itself.
Take `OCCCNc1cc(-c2ccnc(Nc3cccc(Cl)c3)n2)ccn1`: the outcome was inactive.
For the compound `COc1cc2c(Oc3ccc(-c4cnc(Nc5ccc(F)cc5)n(C)c4=O)cc3F)ccnc2cc1OCCCN1CCOCC1`, the outcome was inactive.
As to `C#Cc1cccc(Nc2ncnc3cc(OC)c(OCCCCCCC(=O)NO)cc23)c1`, the outcome was inactive.
Then `Nc1nccc(Oc2ccc(NC(=O)c3c[nH]cc(-c4ccc(F)cc4)c3=O)cc2F)c1Cl`, with “inactive”; and `CCS(=O)(=O)c1cccc(-c2cc(C(=O)NC3CCN(C)CC3)c(C)c3[nH]c4ncc(C)cc4c23)c1`, with “inactive”; and `Nc1ccccc1NC(=O)c1ccc(CNc2nccc(-c3cccnc3)n2)cc1`, with “inactive”.
Then `CCCCc1nc2cc(C=CC(=O)NO)ccc2n1CCN(CC)CC`, with “inactive”; and `CC(C)(C)c1cnc(CSc2cnc(NC(=O)C3CCNCC3)s2)o1`, with “inactive”.
Then `Nc1ncnc2c1c(-c1cccc(OCc3ccccc3)c1)cn2C1CC(CN2CCCC2)C1` (stereo not given), with “inactive”.
On to `C[C@@H](Oc1cc(-c2cnn(C3CCNCC3)c2)cnc1N)c1c(Cl)ccc(F)c1Cl`, for which the result was inactive.
Regarding `CC(C)c1cnn2c(NCc3ccccc3)cc(N[C@@H](CO)[C@H](O)CO)nc12`, the result was inactive.
In the case of `Cc1ccc(C(=O)Nc2cccc(C(F)(F)F)c2)cc1-c1ccc2nc(NCCN3CCOCC3)ncc2c1`, the result was inactive.
To `CC1(C)CC(=O)c2c(C(F)(F)F)nn(-c3ccc(C(N)=O)c(NC4CCC(OC(=O)CN)CC4)c3)c2C1` (stereo not given) belongs “inactive”.
To `COc1c(OCCCN2CCOCC2)ccc2c3n(c(=NC(=O)c4cnc(N)nc4)nc12)CCN3` belongs “inactive”.
Then `Cc1cc(Nc2cc(CN3CCOCC3)c3nc(C)c(Cc4ccc(Cl)cc4F)n3n2)n[nH]1`, with “inactive”; and `CC(C)(C)NC(=O)[C@H]1CN(Cc2cccnc2)CCN1C[C@@H](O)C[C@@H](Cc1ccccc1)C(=O)N[C@H]1c2ccccc2C[C@H]1O`, with “inactive”; and `CN(C)Cc1c(C(=O)NCCOc2ccc(C(=O)NO)cc2)oc2ccccc12`, with “inactive”.
On to `Cn1cncc1[C@@](N)(c1ccc(Cl)cc1)c1ccc2c(c1)c(-c1cccc(Cl)c1)cc(=O)n2C`, for which the outcome was inactive.
With `O=C(C=Cc1cccnc1)NCCCCC1CCN(C(=O)c2ccccc2)CC1`, the result was inactive.
As to `Cn1c2ccccc2c2c3c(c4c5ccccc5n(CCC#N)c4c21)CNC3=O`, the outcome was inactive.
For `c1ccc2c(CCNc3ccc(Nc4ccncc4)cc3)c[nH]c2c1`, the outcome was inactive.
To `CC(C)c1noc(N2CCC(COc3ccc(-c4ccc(S(C)(=O)=O)cc4)nc3)CC2)n1` belongs “inactive”.
Then `COC(=O)C[C@](O)(CCCC(C)(C)O)C(=O)O[C@@H]1C(OC)=C[C@]23CCCN2CCc2cc4c(cc2[C@H]13)OCO4`, with “inactive”; and `O=C(Nc1nc2cccc(-c3ccc(CN4CCS(=O)(=O)CC4)cc3)n2n1)C1CC1`, with “inactive”.
On to `CC=C1NC(=O)[C@H]2CSSCCC=C[C@H](CC(=O)N[C@H](C(C)C)C(=O)N2)OC(=O)[C@H](C(C)C)NC1=O`, for which the result was inactive.
Then `Cc1cc(Nc2nc(N[C@@H](C)c3ccc(F)cc3)c(C#N)cc2F)n[nH]1`, with “inactive”.
As for `O=C(O)Cn1nnc(-c2cc(N3CCC(Oc4cc(F)ccc4Br)CC3)no2)n1`, the result was inactive.
Then `CCC[C@H](NC(=O)C(C#N)=Cc1cccc(Br)n1)c1ccccc1`, with “inactive”; and `COc1ccc2c(OCc3nnc4ccc(-c5ccccc5)nn34)ccnc2c1`, with “inactive”; and `COc1c(N2C[C@@H]3CCCN[C@H]3C2)c(F)cc2c(=O)c(C(=O)O)cn(C3CC3)c12`, with “inactive”.
To `CN1CCN(Cc2ccc(NC(=O)Nc3ccc(Oc4cc(NC(=O)C5CC5)ncn4)cc3)cc2C(F)(F)F)CC1` belongs “inactive”.
To `CNC(=O)c1nn(C)c2c1C(C)(C)Cc1cnc(Nc3ccc(N4CCN(C)CC4)cc3)nc1-2` belongs “inactive”; to `COc1cc(Nc2ncc(F)c(Nc3ccc4c(n3)N(COP(=O)(O)O)C(=O)C(C)(C)O4)n2)cc(OC)c1OC`, “inactive”; to `COc1ccc(C(=O)CC2(O)C(=O)Nc3c(Cl)ccc(Cl)c32)cc1` (stereo not given), “inactive”.
Take `CC(C)c1nn(-c2c(Cl)cccc2Cl)c2nc(Cc3ccc(OCCO)cc3)[nH]c(=O)c12`: the result was inactive.
